Measurements: PubChem BioAssay (NCATS)
Results filed as inconclusive are left out. A call without a number means that no potency is given here. Active and inactive are the calls of the source. Calls come from the whole dose curve; as a rule, active = well fitted curve in the direction sought with a large enough effect; inconclusive = small, poorly fitted or top-dose-only effect, or another doubt; inactive = no such curve, though single readings can be large; an effect the other way counts as inactive or inconclusive. Numbered stars: 1 amine (or outer) side, 2 acyl side, 3 side chain; on linkers, the order of the positions; unused ones are H or OH. Square brackets hold non-standard residues; d marks the D form. Peptide text beside a SMILES is read from it. X3 = CC(CC(O[*:1])C(=O)[*:2])C(=O)O; NMeV = CN[CH](C(=O)O)C(C)C; NMeA = CN[CH](C)C(=O)O; βAla = NCCC(=O)O

Legend:
[1] = molecular target: Cellular tumor antigen p53 (Homo sapiens) (UniProt P04637); assay: Primary qHTS for small molecule compounds that upregulate eGFP-tagged delta133p53alpha (in N-terminal) cells. (AID 2060322); conditions: NCI-H358 eGFP-delta133p53alpha fluorescence, 24 h; activation: hits give high values; note: nearly all actives have a fitted effect of over 75% in size; note: potency is the fitted concentration of half-maximal effect
In short: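 NCI-H358 cells pre-induced 24 h with 10 ng/ml doxycycline to express N-terminal eGFP-delta133p53alpha, then dosed 24 h at 37C without doxycycline; fixed, Hoechst-stained, GFP intensity by laser scanning cytometry, normalized to DMSO (0%) and 57.5 uM 5-azacytidine (100%).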

[2] = molecular target: Aldehyde dehydrogenase, mitochondrial (Homo sapiens) (UniProt P05091); assay: qHTS for Inhibitors of the Aldehyde Dehydrogenase Family (ALDH2) Primary screen (AID 2061308); conditions: ALDH2 enzyme inhibition qHTS, 1536-well; series mostly up to 56 µM; note: nearly all actives have a fitted effect of over 55% in size
[3] = molecular target: Retinaldehyde dehydrogenase 3 (Homo sapiens) (UniProt P47895); assay: qHTS for Inhibitors of the Aldehyde Dehydrogenase Family (ALDH1A3) Primary screen (AID 2061315); conditions: ALDH inhibition qHTS; series mostly up to 56 µM

Chain of Cellular tumor antigen p53 (Homo sapiens) (P04637 whole entry, looked up): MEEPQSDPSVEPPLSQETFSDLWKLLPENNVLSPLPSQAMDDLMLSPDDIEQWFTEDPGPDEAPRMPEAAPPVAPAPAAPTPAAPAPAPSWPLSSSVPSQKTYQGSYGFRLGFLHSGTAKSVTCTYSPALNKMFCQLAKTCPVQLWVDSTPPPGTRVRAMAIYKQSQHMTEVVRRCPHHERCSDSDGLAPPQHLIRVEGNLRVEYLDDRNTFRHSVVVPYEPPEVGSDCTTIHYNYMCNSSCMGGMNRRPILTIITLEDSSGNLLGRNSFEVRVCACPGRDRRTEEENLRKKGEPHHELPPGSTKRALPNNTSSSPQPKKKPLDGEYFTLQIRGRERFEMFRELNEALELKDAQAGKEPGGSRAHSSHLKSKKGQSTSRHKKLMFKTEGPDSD

## CCOC(=O)c1ncn2c1CN(C)C(=O)c1c(I)cccc1-2
[1]
  activation: 7.67% (inactive)
[2]
  Potency: inactive
[3]
  Potency: inactive

## CC(C)(O)[C@H]1O[C@H]2CC[C@@]3(C)[C@@](O)(CC[C@H]4Cc5c([nH]c6ccccc56)[C@@]43C)C2=CC1=O
[1]
  activation: 3.82% (inactive)
[2]
  Potency: inactive
[3]
  Potency: inactive

## C[C@]12CC[C@H]3[C@@H]([C@H](O)CC4=CC(=O)CC[C@@]43C)[C@@H]1CC[C@@H]2O
[1]
  activation: -2.33% (inactive)
[2]
  Potency: inactive
[3]
  Potency: inactive

## CC(=O)OC[C@]12C[C@H](OC(=O)CC(C)C)C(C)=C[C@H]1O[C@@H]1[C@H](O)C[C@@]2(C)[C@]12CO2
[1]
  Potency: 3700 nM (active)
[2]
  Potency: inactive
[3]
  Potency: inactive

## O=C(O)c1ccnc2cc(C(OCCN3CCCCC3)c3ccccc3Cl)[nH]c12 (stereo not drawn)
[1]
  activation: -17% (inactive)
[2]
  Potency: inactive
[3]
  Potency: inactive

## Fc1cc(F)c2c(c1)[C@H]1C=CC[C@H]1C(c1cccnc1)N2 (stereo partly drawn)
[1]
  activation: 2.39% (inactive)
[2]
  Potency: inactive
[3]
  Potency: inactive

## CC12Cc3cn[nH]c3C=C1CCC1C2CCC2(C)C1CCC2(C)O (stereo not drawn)
[1]
  activation: 8.33% (inactive)
[2]
  Potency: inactive
[3]
  Potency: inactive

## CC(C)[C@H](NC(=O)c1nn(Cc2ccc(F)cc2)c2ccccc12)C(N)=O
[1]
  activation: -6.68% (inactive)
[2]
  Potency: inactive
[3]
  Potency: inactive

## C=CC(C)(C)c1[nH]c2cccc3c2c1C[C@@H]1[C@@H]3[C@@H](OC(C)=O)[C@H](C)CN1C
[1]
  activation: 1.53% (inactive)
[2]
  Potency: inactive
[3]
  Potency: inactive

## CC1=C2C(=O)C3[C@@H](CC=C4C[C@@H](O)CC[C@@]43C)[C@@H]2CC[C@]12O[C@@H]1C[C@H](C)CN[C@H]1[C@H]2C (stereo partly drawn)
[1]
  activation: 4.58% (inactive)
[2]
  Potency: inactive
[3]
  Potency: inactive

## C/C=C(\C)C(=O)O[C@H]1[C@H](OC(C)=O)[C@]2(CO)[C@H](O)[C@H](O)[C@]3(C)C(=CCC4[C@@]5(C)CC[C@H](O[C@@H]6O[C@H](C(=O)O)[C@@H](O)[C@H](O[C@@H]7OC[C@H](O)[C@H](O[C@@H]8OC[C@H](O)[C@H](O)[C@H]8O)[C@H]7O)[C@H]6O[C@@H]6O[C@H](CO)[C@@H](O)[C@H](O)[C@H]6O)C(C)(C)C5CC[C@]43C)[C@@H]2CC1(C)C (stereo partly drawn)
[1]
  activation: -3.05% (inactive)
[2]
  activity change, negative = inhibition: 1.02% [at 11.2 µM] (inactive)
[3]
  activity change, negative = inhibition: 2.55% [at 11.2 µM] (inactive)

## COC1=CC(=O)O[C@@H](CCc2ccccc2)C1
[1]
  activation: -13.4% (inactive)
[2]
  Potency: inactive
[3]
  Potency: inactive

## C/C=C(\C)C(=O)OC1CC2C(CC=C3CC(OC4CC(OC)C(OC5CC(OC)C(OC6OC(C)C(OC7OC(CO)C(O)C(O)C7O)C(OC)C6O)C(C)O5)C(C)O4)CCC32C)C2(O)CCC(C(C)=O)C12C (stereo not drawn)
[1]
  activation: -6.25% (inactive)
[2]
  Potency: inactive
[3]
  Potency: inactive

## CCCCCn1cc(C(=O)c2cccc3ccccc23)c2ccccc21
[1]
  activation: 20.5% (inactive)
[2]
  Potency: inactive
[3]
  Potency: inactive

## CCC(C)C1NC(=O)C2CCCN2C(=O)C(CC(C)C(=O)O)OC(=O)CCNC(=O)C(C)N(C)C(=O)C(C(C)C)N(C)C1=O (stereo not drawn) (cyclo([X3]PI[NMeV][NMeA][βAla]); configuration not given here)
[1]
  activation: -10.7% (inactive)
[2]
  Potency: inactive
[3]
  Potency: inactive

## Oc1ccc2c3c1O[C@H]1[C@H](N(CCCl)CCCl)CC[C@@]4(O)[C@@H](C2)N(CC2CC2)CC[C@]314
[1]
  activation: -14.3% (inactive)
[2]
  activity change, negative = inhibition: -5.73% [at 11.2 µM] (inactive)
[3]
  activity change, negative = inhibition: -18.8% [at 11.2 µM] (inactive)

## C=C1[C@@H]2CC[C@@]3(C)[C@H](c4ccoc4)OC(=O)C[C@]13O[C@H]1CC(=O)C(C)(C)[C@H](C(OC(C)=O)C(=O)OC)[C@]12C (stereo partly drawn)
[1]
  activation: -8.4% (inactive)
[2]
  Potency: inactive
[3]
  Potency: inactive

## COC(=O)[C@@]12C(=O)C(C)C(=O)[C@]1(C)C(C)=C[C@H]1[C@]3(C=O)CC[C@H](OC(C)=O)C(C)(C)[C@H]3CC[C@@]12C (stereo partly drawn)
[1]
  activation: 19.1% (inactive)
[2]
  Potency: inactive
[3]
  Potency: inactive

## C[C@]12CC[C@H](O)C[C@H]1CC[C@@H]1[C@@H]2[C@H](O)C(=O)[C@]2(C)[C@@H](c3ccc(=O)oc3)CC[C@]12O
[1]
  Potency: 190 nM (active)
[2]
  Potency: inactive
[3]
  Potency: inactive

## C[C@H]1C(=O)O[C@H]2[C@H](O)[C@]34C5OC(=O)[C@]3(O[C@@H]3OC(=O)[C@H](O)C34[C@H](C(C)(C)C)[C@H]5O)C12O (stereo partly drawn)
[1]
  activation: -12.2% (inactive)
[2]
  Potency: inactive
[3]
  Potency: inactive

## C=C1C[C@]2(O)[C@@]3(C)CCC(=O)C(C)(C)C3=C(O)C(=O)[C@@]2(C)[C@@H]2C(=O)O[C@@](C)(C(=O)OC)C(=O)[C@@]12C
[1]
  activation: -4.58% (inactive)
[2]
  Potency: inactive
[3]
  Potency: inactive
